Drawing on ChEMBL document CHEMBL3988442, “University of Dundee, Small-Polar-MMV Screening Library” (2021), this text covers Percent Effect for twelve compounds.

What all share (parameters): scale not given: direction of the effect not stated beside the values
Assay [1] addresses Protein translocase subunit SecA (Escherichia coli (strain K12)) (UniProt P10408). Nature of the assay: Assay to Identify E. coli SecA ATPase Inhibitors. Type of assay: functional. Conditions: 30 µM.
Assay [2] deals with T1, Ubiquitin-activating enzyme e1, putative (Leishmania donovani (strain BPK282A1)) (UniProt E9BSI1).
T1 sequence (whole entry): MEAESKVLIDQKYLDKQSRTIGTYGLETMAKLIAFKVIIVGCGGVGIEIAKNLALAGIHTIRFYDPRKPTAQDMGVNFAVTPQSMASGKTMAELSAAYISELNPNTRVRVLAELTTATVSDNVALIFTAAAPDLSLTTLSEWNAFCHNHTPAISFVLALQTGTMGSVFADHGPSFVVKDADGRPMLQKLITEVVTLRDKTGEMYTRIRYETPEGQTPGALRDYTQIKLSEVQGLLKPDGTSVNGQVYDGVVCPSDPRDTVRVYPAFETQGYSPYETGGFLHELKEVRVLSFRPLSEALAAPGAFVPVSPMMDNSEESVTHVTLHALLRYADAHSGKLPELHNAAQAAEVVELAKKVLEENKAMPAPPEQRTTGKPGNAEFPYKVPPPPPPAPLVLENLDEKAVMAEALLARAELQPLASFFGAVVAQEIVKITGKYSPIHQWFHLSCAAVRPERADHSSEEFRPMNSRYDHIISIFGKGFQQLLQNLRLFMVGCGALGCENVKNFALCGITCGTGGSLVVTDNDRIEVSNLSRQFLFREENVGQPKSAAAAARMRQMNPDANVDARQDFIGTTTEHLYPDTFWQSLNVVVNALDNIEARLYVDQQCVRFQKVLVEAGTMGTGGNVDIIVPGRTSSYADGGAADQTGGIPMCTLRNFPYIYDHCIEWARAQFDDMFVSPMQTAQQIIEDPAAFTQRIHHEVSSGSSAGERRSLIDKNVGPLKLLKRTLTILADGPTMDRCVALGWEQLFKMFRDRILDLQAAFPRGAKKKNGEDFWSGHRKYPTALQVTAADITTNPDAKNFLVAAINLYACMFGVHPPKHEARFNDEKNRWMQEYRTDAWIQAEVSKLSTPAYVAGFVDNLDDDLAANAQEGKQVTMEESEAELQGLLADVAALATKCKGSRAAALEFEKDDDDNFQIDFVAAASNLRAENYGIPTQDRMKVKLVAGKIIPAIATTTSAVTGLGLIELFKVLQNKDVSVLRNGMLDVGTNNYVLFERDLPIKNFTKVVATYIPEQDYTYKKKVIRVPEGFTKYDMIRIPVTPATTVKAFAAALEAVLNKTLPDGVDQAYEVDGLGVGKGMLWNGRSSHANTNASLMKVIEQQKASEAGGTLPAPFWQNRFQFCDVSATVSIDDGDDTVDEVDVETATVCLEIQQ
Nature of the assay: Leishmania donovani Ubiquitin Activating Enzyme (LdE1). The following applies: 30 µM. The class given is functional.

For assay [3], the target named is Sialic acid-binding Ig-like lectin 9 (Homo sapiens) (UniProt Q9Y336). Nature of the assay: Hs-Siglec9 ALPHAscreen SOP 20170721. Conditions: 10 µM. (In general: Alpha assays give light when donor and acceptor beads are brought close together.)
Chain of Sialic acid-binding Ig-like lectin 9 (Homo sapiens) (Q9Y336 whole entry): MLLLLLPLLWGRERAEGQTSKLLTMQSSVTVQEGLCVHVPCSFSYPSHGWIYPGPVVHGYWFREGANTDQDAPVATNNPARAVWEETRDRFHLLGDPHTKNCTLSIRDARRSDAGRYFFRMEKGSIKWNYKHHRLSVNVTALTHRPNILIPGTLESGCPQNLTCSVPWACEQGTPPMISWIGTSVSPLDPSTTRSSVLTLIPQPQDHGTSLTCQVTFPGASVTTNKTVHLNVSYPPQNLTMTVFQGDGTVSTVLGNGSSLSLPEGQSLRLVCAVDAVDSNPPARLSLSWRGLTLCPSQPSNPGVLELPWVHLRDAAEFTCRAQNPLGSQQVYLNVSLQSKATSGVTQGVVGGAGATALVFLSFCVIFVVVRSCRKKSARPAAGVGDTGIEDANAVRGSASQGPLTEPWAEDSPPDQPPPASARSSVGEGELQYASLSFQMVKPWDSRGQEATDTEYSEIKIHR
For a further assay, the system named is Trypanosoma cruzi. The assay can be described thus: Trypanosoma cruzi phosphomannomutase and mannose-1-phosphate guanylyltransferase assay. The class given is functional. The following applies: 10 µM.
Assay [4] concerns the target T2, Arginase-2, mitochondrial (Homo sapiens) (UniProt P78540).
T2 sequence (whole entry): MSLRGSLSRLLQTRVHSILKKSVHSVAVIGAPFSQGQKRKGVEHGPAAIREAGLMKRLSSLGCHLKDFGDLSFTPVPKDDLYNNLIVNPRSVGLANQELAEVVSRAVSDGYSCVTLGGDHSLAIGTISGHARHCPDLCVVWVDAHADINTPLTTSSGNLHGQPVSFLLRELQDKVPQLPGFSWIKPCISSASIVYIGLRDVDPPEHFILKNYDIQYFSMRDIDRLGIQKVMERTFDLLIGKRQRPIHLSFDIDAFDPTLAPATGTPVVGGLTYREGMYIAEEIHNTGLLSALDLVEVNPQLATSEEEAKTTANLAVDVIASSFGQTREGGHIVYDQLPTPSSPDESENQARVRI
Nature of the assay: in vitro enzyme assay to detect the production of urea directly proportional to the activity of Arginase II. Note: in the data most compounds retested in dose-response had high values. Type of assay: functional. The following applies: 33.3 µM.

The target of assay [5] is T3, Proteasome subunit beta (Trypanosoma cruzi) (UniProt O96673).
T3 sequence (whole entry): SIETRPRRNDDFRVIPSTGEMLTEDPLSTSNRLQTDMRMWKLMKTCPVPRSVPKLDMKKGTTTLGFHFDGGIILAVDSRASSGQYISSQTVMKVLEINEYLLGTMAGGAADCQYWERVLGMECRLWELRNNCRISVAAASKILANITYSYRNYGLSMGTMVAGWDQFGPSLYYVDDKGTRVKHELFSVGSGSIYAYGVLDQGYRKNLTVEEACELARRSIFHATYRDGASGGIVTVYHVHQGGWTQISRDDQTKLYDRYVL
The assay can be described thus: Trypanosoma cruzi proteasome chymotrypsin-like activity (TcProtChymo) assay. Note: in the data most compounds retested in dose-response had high values. Type of assay: functional. Conditions: 9.37 µM.

The species entered for a further assay is Homo sapiens. Nature of the assay: To identify inhibition of the IFN signalling (Jak-Stat) pathway via expression of an eGFP reporter gene under the control of an IFN-stimulated response element (ISRE) containing MxA promoter. The class given is functional. Conditions: 30 µM. On the technique in general: Reporter assays use an easily measured gene product as a stand-in for the process of interest.

In assay [6] the target is T4, Tyrosyl-tRNA synthetase, putative (Trypanosoma cruzi (strain CL Brener)) (UniProt Q4DSP6).
T4 sequence (whole entry): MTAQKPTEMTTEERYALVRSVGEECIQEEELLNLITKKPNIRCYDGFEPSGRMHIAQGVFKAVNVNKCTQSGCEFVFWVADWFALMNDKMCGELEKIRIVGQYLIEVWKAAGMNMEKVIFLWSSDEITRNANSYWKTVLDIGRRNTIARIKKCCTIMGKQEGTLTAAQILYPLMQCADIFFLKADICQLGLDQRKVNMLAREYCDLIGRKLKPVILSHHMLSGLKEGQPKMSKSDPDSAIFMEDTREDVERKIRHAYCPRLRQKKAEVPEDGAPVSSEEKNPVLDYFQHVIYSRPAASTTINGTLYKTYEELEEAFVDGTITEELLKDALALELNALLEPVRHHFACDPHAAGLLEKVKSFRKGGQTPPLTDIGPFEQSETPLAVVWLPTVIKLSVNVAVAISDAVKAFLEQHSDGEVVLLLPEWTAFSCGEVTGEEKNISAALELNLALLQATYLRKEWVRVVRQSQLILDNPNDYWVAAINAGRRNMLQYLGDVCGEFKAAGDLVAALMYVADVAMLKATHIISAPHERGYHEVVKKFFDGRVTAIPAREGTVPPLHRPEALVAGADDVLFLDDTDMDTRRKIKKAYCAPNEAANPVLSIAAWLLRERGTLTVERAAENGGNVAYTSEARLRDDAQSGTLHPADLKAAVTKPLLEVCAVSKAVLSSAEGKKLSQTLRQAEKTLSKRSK
Nature of the assay: Trypanosoma cruzi tyrosyl tRNA synthetase (TcYRS) _High Tyrosine SOP. Note: in the data most compounds retested in dose-response had high values. Type of assay: functional. The following applies: 30 µM.

The target in assay [7] is T4, Tyrosyl-tRNA synthetase, putative (Trypanosoma cruzi (strain CL Brener)). Nature of the assay: Trypanosoma cruzi tyrosyl tRNA synthetase (TcYRS) SOP. The class given is functional. The following applies: 30 µM.
Assay [8] concerns the target Chromo domain-containing protein 1 (Saccharomyces cerevisiae (strain ATCC 204508 / S288c) (Baker's yeast)) (UniProt P32657). Nature of the assay: ScCHD-1 Enzyme Inhibition Assay. Note: in the data most compounds retested in dose-response had high values. The class given is functional. The following applies: 30 µM.

For part of these data: Potency and affinity values are given separately.

Chain of Chromo domain-containing protein 1 (Saccharomyces cerevisiae (strain ATCC 204508 / S288c) (Baker's yeast)) (P32657 whole entry, the tested form may be a part): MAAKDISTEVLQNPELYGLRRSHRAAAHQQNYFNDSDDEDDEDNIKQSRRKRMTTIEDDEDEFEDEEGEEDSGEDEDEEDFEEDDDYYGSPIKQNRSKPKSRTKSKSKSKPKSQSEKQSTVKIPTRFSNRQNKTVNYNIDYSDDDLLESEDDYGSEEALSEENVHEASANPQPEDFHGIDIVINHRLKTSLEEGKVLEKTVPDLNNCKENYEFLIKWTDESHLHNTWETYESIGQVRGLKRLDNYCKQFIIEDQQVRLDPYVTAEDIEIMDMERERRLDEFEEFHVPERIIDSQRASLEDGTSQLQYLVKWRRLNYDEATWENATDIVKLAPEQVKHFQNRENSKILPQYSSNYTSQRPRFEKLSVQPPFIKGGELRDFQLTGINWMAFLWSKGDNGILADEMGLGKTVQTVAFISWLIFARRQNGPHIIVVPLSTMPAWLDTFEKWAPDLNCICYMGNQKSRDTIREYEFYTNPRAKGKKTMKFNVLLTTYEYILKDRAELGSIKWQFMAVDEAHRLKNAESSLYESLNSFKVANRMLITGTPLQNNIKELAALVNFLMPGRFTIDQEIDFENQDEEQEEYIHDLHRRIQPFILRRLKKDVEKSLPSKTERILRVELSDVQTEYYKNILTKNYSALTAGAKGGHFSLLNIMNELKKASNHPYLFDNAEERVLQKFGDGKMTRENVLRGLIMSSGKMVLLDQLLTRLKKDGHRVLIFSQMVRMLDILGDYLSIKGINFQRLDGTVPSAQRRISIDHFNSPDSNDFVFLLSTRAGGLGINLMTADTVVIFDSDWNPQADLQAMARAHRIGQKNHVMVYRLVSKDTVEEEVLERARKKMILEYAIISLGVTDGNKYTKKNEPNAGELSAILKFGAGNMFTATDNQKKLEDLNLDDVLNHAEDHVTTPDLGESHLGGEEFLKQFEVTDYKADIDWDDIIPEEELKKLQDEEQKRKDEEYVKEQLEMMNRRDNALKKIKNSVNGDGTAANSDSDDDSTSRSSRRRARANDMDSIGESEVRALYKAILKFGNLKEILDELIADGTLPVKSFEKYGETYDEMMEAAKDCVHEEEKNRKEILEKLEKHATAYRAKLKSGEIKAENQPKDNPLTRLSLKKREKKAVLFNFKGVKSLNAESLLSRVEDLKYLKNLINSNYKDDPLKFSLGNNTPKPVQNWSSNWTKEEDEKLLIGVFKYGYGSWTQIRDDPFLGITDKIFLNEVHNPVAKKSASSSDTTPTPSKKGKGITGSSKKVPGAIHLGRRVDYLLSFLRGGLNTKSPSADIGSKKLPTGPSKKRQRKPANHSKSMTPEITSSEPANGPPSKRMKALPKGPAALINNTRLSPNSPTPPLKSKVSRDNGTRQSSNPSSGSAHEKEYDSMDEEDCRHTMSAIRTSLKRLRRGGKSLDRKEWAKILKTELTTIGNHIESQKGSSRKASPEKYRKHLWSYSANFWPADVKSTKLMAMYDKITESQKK
Chain of Protein translocase subunit SecA (Escherichia coli (strain K12)) (P10408 whole entry): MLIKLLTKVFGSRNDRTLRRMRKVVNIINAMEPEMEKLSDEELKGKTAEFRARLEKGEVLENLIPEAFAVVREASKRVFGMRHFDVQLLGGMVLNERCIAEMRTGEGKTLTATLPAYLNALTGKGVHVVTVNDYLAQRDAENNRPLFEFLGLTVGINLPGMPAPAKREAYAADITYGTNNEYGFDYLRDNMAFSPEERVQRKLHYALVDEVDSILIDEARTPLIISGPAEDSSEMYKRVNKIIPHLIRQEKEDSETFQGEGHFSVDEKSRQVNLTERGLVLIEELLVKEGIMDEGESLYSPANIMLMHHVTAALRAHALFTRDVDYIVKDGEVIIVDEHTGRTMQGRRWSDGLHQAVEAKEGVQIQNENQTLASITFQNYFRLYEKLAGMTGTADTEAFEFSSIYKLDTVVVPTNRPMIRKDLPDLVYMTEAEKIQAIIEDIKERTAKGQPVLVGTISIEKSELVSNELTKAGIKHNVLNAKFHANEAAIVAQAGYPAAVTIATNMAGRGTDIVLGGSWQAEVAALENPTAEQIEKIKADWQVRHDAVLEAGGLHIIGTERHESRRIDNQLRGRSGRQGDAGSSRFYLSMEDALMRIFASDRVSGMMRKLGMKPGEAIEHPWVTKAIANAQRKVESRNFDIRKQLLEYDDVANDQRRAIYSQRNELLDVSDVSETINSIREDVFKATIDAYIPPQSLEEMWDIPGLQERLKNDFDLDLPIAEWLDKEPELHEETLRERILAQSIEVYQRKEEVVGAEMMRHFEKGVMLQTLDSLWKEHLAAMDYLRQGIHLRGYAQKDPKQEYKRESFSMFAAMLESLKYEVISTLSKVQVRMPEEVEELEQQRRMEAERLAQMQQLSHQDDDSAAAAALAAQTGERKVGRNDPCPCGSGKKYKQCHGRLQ

Regarding `Cc1noc(C)c1C(=O)N1CC[C@H]2C[C@@H](c3ccncn3)O[C@@H]2C1`, the Percent Effect in [1] was -7.73%; in assay [2] it was 6.49%; in [3] it was 0.544%; with Trypanosoma cruzi it was -1.46%; in assay [4], -2.43%; in assay [5], 11.7%. Also, the Percent Effect in the assay filed under Homo sapiens was -4.26%; in assay [6], 5.79%; in [7], 15.4%; in [8] it was -2%.

In the case of `COC[C@@H]1CC[C@H]2[C@H](CCN2S(=O)(=O)c2ccc(OC)cc2)O1`, the Percent Effect is -2.3% in assay [1]; -1.3% in assay [2]; 2.46% in [3]; -0.876% with Trypanosoma cruzi; -1.62% in assay [4]; 6.09% in [5]. Also, the Percent Effect in the assay filed under Homo sapiens is -19.4%; in [6], -1.58%; in assay [7] it was 5.13%; in [8] it was 1.57%.

For `COc1ncc(CN2CC[C@@](C)(O)[C@H](Oc3cccc(F)c3)C2)cn1`, the Percent Effect was -2.75% in [1]; 9.33% in assay [2]; -0.132% in assay [3]; -2.76% in the assay with Trypanosoma cruzi; -1.33% in [4]; 6.73% in [5]. Also, the Percent Effect in the assay filed under Homo sapiens is 8.72%; in assay [6], 4.23%; in [7], 10%; in assay [8], -23.1%.

With `CCNc1nc2c(s1)C(=O)CN(C(=O)NCCc1ccccc1)C2`, the Percent Effect in assay [1] was -3.42%; in assay [2] it was 5.33%; in [3] it was -0.604%; with Trypanosoma cruzi it was -6.43%; in assay [4], 3.99%; in assay [5], -1.95%. In addition, the Percent Effect in the assay listed under Homo sapiens worked out at 9.15%; in [6], 1.58%; in assay [7] it was 2.56%; in assay [8] it was 2.08%.

Consider `CC(=O)N1CCC2(CCN(C(=O)c3ccc(Cl)c(C(F)(F)F)c3)CC2)C1`, for which the Percent Effect in assay [1] was -7.31%; in assay [2] it was 6.49%; in assay [3] it was 5.74%; in the assay with Trypanosoma cruzi, 0.292%; in assay [4] it was -0.405%; in assay [5], 7.5%. In addition, the Percent Effect is -12.1% in the assay listed under Homo sapiens, 6.84% in assay [6], 7.69% in [7] and 3.63% in assay [8].

On to `Cc1nc(-c2cccc(C(=O)O)c2)cc(C2CCN(C(C)C)C2)n1` (stereo not given), for which the Percent Effect in assay [1] is -2.85%; in [2], 6.67%; in assay [3] it was 1.03%; in the assay with Trypanosoma cruzi it was -1.18%; in assay [4] it was 4.87%; in assay [5] it was 9.69%. Also, the Percent Effect is 1.3% in the assay filed under Homo sapiens, 6.35% in [6], 17.5% in assay [7] and -15.1% in assay [8].

As for `O=C1COC2(COCCN(Cc3ccsc3)C2)CN1c1ccc(F)cc1` (stereo not given), the Percent Effect was -4.18% in [1]; 1.3% in assay [2]; 13.2% in [3]; -5.36% with Trypanosoma cruzi; 1.22% in assay [4]; 10.3% in assay [5]. The Percent Effect in the assay filed under Homo sapiens was -0.829%; in assay [6], 4.74%; in assay [7] it was 7.69%; in assay [8], -1.9%.

Take `c1cnnc(N2CCCC(NCc3cn4ccccc4n3)C2)c1` (stereo not given): the Percent Effect in assay [1] is 4.38%; in assay [2], 23.4%; in assay [3], -9.09%; with Trypanosoma cruzi, -10.8%; in [4], -1.43%; in assay [5], 26.5%. For the same compound, the Percent Effect in the assay listed under Homo sapiens was 17%; in assay [6], 8.82%; in assay [7], 11.8%; in assay [8], -10.5%.

For `Cc1ccccc1CC(=O)N(C)C1CCN(c2ccccn2)CC1`, the Percent Effect in assay [1] was -6.18%; in assay [2] it was 10.7%; in [3] it was 3.6%; in the assay with Trypanosoma cruzi, 5.22%; in assay [4], -1.33%; in [5] it was 15%. The Percent Effect was 6.38% in the assay filed under Homo sapiens, 5.79% in assay [6], 12.8% in [7] and -17.5% in assay [8].

For `CCc1nc(CN(C)C2CCN(CCS(C)(=O)=O)C2)no1` (stereo not given), the Percent Effect in assay [1] was -1.27%; in assay [2] it was 18.7%; in assay [3], -4.89%; in the assay with Trypanosoma cruzi, 0%; in assay [4], -1.77%; in assay [5] it was 16.9%. The Percent Effect in the assay listed under Homo sapiens was 4.92%; in assay [6], 5.79%; in [7], 17.9%; in assay [8], -5.25%.

Regarding `CCc1nc(C2CCCN2C(=O)c2ncoc2CC)no1` (stereo not given), the Percent Effect in assay [1] was -4.57%; in assay [2] it was 7.69%; in assay [3] it was 5.36%; in the assay on Trypanosoma cruzi, 10.6%; in assay [4], -4.92%; in assay [5], -5.38%. Further, the Percent Effect is -5.4% in the assay listed under Homo sapiens, 2.39% in [6], 8.43% in assay [7] and 0.961% in assay [8].

Take `O=c1c(-c2ccnc(NC3CCOCC3)n2)cnc2sc(Cl)cn12`: the Percent Effect in assay [1] is 5.59%; in assay [2], 16%; in assay [3] it was -4.95%; in the assay on Trypanosoma cruzi, -8.63%; in [4] it was -2.66%; in [5], 17.7%. Moreover, the Percent Effect in the assay listed under Homo sapiens is 12%; in [6] it was 1.58%; in assay [7], 0%; in [8], -10.8%.
